Data reported in PubChem BioAssay.
Values without a mark were called inactive. Entries that show only a call come without a potency. For part of these data: Potency and affinity values are given separately. The source made the active and inactive calls. Unless noted, no rule for the calls is given here.

Tests used:
[1] = antimalarial activity against Dd2 strain (AID 2302;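 active = growth inhibition above 50% at the single 2 µM test dose, taken to imply half-maximal potency below 2 µM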); conditions: P. falciparum Dd2 in RBCs, LDH growth readout, 72 h; at 2 µM; stronger effect = higher value
[2] = HepG2 cytotoxicity, primary screen, cytotoxicity control for P. falciparum antimalarial project, cell-based, ATP luminescence (AID 2303;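 active = inhibition above 50%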); conditions: HepG2 viability, 24-48 h, at 10 µM, stronger effect = higher value
[3] = target: L-lactate dehydrogenase (Plasmodium falciparum (isolate CDC / Honduras)) (UniProt Q27743); assay: PfLDH activity inhibition – cell lysate, 3D7 strain, counter-screen for P. falciparum growth inhibition project (AID 2304); conditions: P. falciparum 3D7 crude extract, LDH APAD/NBT absorbance; at 2 µM; stronger effect = higher value
[4] = inhibition of 3D7 malaria parasite growth – strain 3D7 (AID 2306); conditions: P. falciparum 3D7 erythrocytic growth, LDH absorbance, 72 h; at 2 µM; stronger effect = higher value
[5] = target: Calcium-dependent protein kinase 1 (Plasmodium falciparum (isolate 3D7)) (UniProt P62344); assay: PfCDPK1 kinase inhibitors, biochemical, TCAMS library (AID 1159585; cut-off not given, nearly all actives have IC50 up to about 0.98 µM;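 also: inhibitors leave more ATP so luminescence rises with inhibition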); conditions: recombinant PfCDPK1, Kinase-Glo ATP depletion luminescence
[6] = target: Plasmodium falciparum protein kinase 6 (PK6, PF3D7_1337100) (UniProt Q8IDW1); assay: PfPK6 kinase inhibitors, biochemical, TCAMS library (AID 1159586); conditions: recombinant PfPK6, Kinase-Glo ATP depletion luminescence
[7] = target: Protein kinase 7 (PK7), Plasmodium falciparum 3D7 (PF3D7_0213400) (UniProt Q7YTF7); assay: inhibition of Plasmodium PK7 catalytic activity – biochemical, TCAMS antimalarial set, Kinase-Glo luminescence (AID 1159587); conditions: recombinant PfPK7, Kinase-Glo ATP depletion luminescence
[8] = target: Calcium-dependent protein kinase 4 (Plasmodium falciparum (isolate 3D7)) (UniProt Q8IBS5); assay: PfCDPK4 kinase inhibitors, biochemical, TCAMS library (AID 1159588; cut-off not given, nearly all actives have IC50 up to about 0.91 µM); conditions: recombinant PfCDPK4, Kinase-Glo ATP depletion luminescence
Sequence of Calcium-dependent protein kinase 4 (Plasmodium falciparum (isolate 3D7)) (Q8IBS5 whole entry, looked up): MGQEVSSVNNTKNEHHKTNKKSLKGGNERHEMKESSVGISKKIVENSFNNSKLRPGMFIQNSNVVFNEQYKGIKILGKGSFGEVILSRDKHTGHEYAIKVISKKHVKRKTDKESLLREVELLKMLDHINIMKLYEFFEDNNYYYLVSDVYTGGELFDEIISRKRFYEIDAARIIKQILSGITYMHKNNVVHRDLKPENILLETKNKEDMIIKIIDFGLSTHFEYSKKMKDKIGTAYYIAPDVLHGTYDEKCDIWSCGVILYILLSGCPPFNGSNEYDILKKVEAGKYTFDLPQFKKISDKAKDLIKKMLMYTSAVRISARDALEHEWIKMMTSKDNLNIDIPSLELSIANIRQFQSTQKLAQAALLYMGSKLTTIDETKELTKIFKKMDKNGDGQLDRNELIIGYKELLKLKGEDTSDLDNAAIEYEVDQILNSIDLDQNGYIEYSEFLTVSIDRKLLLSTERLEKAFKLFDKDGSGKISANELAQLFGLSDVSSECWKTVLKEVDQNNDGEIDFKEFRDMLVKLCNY

Sequence of Calcium-dependent protein kinase 1 (Plasmodium falciparum (isolate 3D7)) (P62344 whole entry, looked up): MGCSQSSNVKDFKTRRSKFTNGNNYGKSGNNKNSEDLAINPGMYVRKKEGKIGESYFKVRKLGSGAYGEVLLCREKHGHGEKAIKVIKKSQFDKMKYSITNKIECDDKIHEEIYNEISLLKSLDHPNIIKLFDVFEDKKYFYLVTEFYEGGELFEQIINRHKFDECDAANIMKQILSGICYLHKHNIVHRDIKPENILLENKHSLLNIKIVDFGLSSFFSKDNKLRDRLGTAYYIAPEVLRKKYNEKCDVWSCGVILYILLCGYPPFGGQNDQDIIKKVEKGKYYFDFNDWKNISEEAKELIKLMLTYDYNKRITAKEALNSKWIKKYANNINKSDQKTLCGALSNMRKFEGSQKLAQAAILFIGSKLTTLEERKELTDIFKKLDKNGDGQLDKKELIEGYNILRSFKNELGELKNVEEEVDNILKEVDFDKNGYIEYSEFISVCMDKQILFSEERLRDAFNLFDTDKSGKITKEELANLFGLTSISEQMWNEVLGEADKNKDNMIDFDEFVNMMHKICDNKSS
Sequence of L-lactate dehydrogenase (Plasmodium falciparum (isolate CDC / Honduras)) (Q27743 whole entry, looked up): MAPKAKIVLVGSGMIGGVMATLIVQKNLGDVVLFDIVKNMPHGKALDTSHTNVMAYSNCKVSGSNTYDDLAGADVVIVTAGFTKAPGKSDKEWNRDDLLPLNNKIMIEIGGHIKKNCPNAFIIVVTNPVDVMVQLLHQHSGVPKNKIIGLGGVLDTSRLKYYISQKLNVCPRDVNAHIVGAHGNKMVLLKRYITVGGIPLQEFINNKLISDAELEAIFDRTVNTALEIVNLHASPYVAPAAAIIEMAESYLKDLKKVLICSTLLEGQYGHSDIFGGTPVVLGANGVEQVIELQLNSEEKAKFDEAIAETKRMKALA
Sequence of Protein kinase 7 (PK7), Plasmodium falciparum 3D7 (PF3D7_0213400) (Q7YTF7 1-343): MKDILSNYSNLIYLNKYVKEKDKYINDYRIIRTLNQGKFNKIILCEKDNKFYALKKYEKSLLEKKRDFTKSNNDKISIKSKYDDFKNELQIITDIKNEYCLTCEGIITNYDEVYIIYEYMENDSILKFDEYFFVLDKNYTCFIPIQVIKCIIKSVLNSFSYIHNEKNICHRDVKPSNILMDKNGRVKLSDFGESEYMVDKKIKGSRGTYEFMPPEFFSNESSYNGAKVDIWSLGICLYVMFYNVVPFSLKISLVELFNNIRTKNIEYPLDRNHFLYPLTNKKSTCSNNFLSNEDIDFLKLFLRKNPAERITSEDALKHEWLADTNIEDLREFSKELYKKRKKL
Sequence of Plasmodium falciparum protein kinase 6 (PK6, PF3D7_1337100) (Q8IDW1 1-305): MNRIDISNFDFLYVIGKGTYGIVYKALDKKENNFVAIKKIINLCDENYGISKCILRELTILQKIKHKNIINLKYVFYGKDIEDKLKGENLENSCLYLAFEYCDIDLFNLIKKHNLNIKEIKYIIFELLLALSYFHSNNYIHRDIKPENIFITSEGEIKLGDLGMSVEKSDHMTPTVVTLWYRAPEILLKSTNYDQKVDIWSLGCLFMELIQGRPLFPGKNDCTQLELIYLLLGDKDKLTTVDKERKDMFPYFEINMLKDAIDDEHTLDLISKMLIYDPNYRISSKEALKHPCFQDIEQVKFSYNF

O=C(Nc1ccc(F)c(C(F)(F)F)c1)NC1CCN(CCCCCNC(=O)[C@@H]2C[C@H]2c2ccc(Cl)c(Cl)c2)CC1
growth inhibition [1]: 16%
inhibition [2]: 96% (active)
inhibition [3]: 0%
growth inhibition [4]: 100% (active)
outcome [5]: inactive
outcome [6]: inactive
outcome [7]: inactive
outcome [8]: inactive

CC(C)C1C(O)=C(c2ccc3ccccc3c2)C(=O)N1CC1CCCCC1 (configuration not stated)
growth inhibition [1]: 43%
inhibition [2]: 11%
inhibition [3]: -3%
growth inhibition [4]: 84% (active)
outcome [5]: inactive
outcome [6]: inactive
outcome [7]: inactive
outcome [8]: inactive

COc1ccc2cc(C(c3nnnn3CC3CCCO3)N3CCc4ccccc43)c(=O)[nH]c2c1 (configuration not stated)
growth inhibition [1]: 3%
inhibition [2]: -3%
inhibition [3]: -1%
growth inhibition [4]: 94% (active)
outcome [5]: inactive
outcome [6]: inactive
outcome [7]: inactive
outcome [8]: inactive

O=C(Nc1cccc(CN2CCCN(Cc3ccsc3)CC2)c1)c1ccc(-c2ccccc2)cc1
growth inhibition [1]: 11%
inhibition [2]: 30%
inhibition [3]: -4%
growth inhibition [4]: 90% (active)
outcome [5]: inactive
outcome [6]: inactive
outcome [7]: inactive
outcome [8]: inactive

CC(C)CNCc1ccc(-c2cccc(CNC3CCN(Cc4ccccc4)CC3)c2)cc1
growth inhibition [1]: 100% (active)
inhibition [2]: 34%
inhibition [3]: -9%
growth inhibition [4]: 101% (active)
outcome [5]: inactive
outcome [6]: inactive
outcome [7]: inactive
outcome [8]: inactive

c1cncc(CCNCc2cccc(-c3csc(-c4nc5ccccc5[nH]4)c3)c2)c1
growth inhibition [1]: 98% (active)
inhibition [2]: 26%
inhibition [3]: -1%
growth inhibition [4]: 100% (active)
outcome [5]: inactive
outcome [6]: inactive
outcome [7]: inactive
outcome [8]: inactive

CN(C)c1ccc(-c2csc(C(=O)NC3CCN(CCC(C)(C)C)C3)c2)cc1 (configuration not stated)
growth inhibition [1]: 36%
inhibition [2]: 20%
inhibition [3]: 2%
growth inhibition [4]: 95% (active)
outcome [5]: inactive
outcome [6]: inactive
outcome [7]: inactive
outcome [8]: inactive

CC(O)C1CCCCN1C(=O)c1cccc(-c2cccc(-c3nc4ccc(C(F)(F)F)cc4[nH]3)c2)c1 (configuration not stated)
growth inhibition [1]: 100% (active)
inhibition [2]: 32%
inhibition [3]: -5%
growth inhibition [4]: 100% (active)
outcome [5]: inactive
outcome [6]: inactive
outcome [7]: inactive
outcome [8]: inactive

CC(CNC1CCN(CCn2c(=O)ccc3ccc(F)cc32)CC1)c1ccccc1 (configuration not stated)
growth inhibition [1]: 4%
inhibition [2]: -12%
inhibition [3]: -1%
growth inhibition [4]: 85% (active)
outcome [5]: inactive
outcome [6]: inactive
outcome [7]: inactive
outcome [8]: inactive

O=C(Nc1cccc(C(F)(F)F)c1)c1ccc(S(=O)(=O)NCC2CCCN(CC3CCCCC3)C2)cc1 (configuration not stated)
growth inhibition [1]: 9%
inhibition [2]: 26%
inhibition [3]: -4%
growth inhibition [4]: 95% (active)
outcome [5]: inactive
outcome [6]: inactive
outcome [7]: inactive
outcome [8]: inactive

O=C(NCC1CCC(C(=O)NC2CCCc3ccccc32)CC1)c1ccc(O)c(-c2cccc([N+](=O)[O-])c2)c1 (configuration not stated)
growth inhibition [1]: 97% (active)
inhibition [2]: 2%
inhibition [3]: -2%
growth inhibition [4]: 99% (active)
outcome [5]: inactive
outcome [6]: inactive
outcome [7]: inactive
outcome [8]: inactive

COc1ccc2nc3cc(Cl)ccc3c(NCCCCNc3c4ccc(Cl)cc4nc4ccc(OC)cc34)c2c1
growth inhibition [1]: 99% (active)
inhibition [2]: 20%
inhibition [3]: 6%
growth inhibition [4]: 99% (active)
outcome [5]: inactive
outcome [6]: inactive
outcome [7]: inactive
outcome [8]: inactive

COc1cc(OC)cc(-c2nn(-c3ccc([N+](=O)[O-])cc3Cl)c(=S)n2CC2CCCO2)c1 (configuration not stated)
growth inhibition [1]: 98% (active)
inhibition [2]: 5%
inhibition [3]: 0%
growth inhibition [4]: 98% (active)
outcome [5]: inactive
outcome [6]: inactive
outcome [7]: inactive
outcome [8]: inactive

O=C1CC(C(=O)O)CC(=O)N1
growth inhibition [1]: 88% (active)
inhibition [2]: -3%
inhibition [3]: 6%
growth inhibition [4]: 94% (active)
outcome [5]: inactive
outcome [6]: inactive
outcome [7]: inactive
outcome [8]: inactive

O=C(NCC1CCC(C(=O)O)CC1)c1ccc(/C=C/C(=O)N2CCc3ccccc3C2c2ccc3c(c2)OCO3)cc1 (configuration not stated)
growth inhibition [1]: 17%
inhibition [2]: 66% (active)
inhibition [3]: 2%
growth inhibition [4]: 91% (active)
outcome [5]: inactive
outcome [6]: inactive
outcome [7]: inactive
outcome [8]: inactive

COc1cccc2cc(C(=O)N[C@@H](CC(C)C)C(=O)N[C@H](/C=N/NC(=O)c3ccccc3)Cc3cnc[nH]3)oc12
growth inhibition [1]: 90% (active)
inhibition [2]: 3%
inhibition [3]: -6%
growth inhibition [4]: 99% (active)
outcome [5]: inactive
outcome [6]: inactive
outcome [7]: inactive
outcome [8]: inactive

Clc1ccccc1/C=C/c1cncnc1Nc1ccc2nc(Cc3ccccc3)[nH]c2c1
growth inhibition [1]: 26%
inhibition [2]: 4%
inhibition [3]: -1%
growth inhibition [4]: 96% (active)
outcome [5]: inactive
outcome [6]: inactive
outcome [7]: inactive
outcome [8]: inactive

COc1ccc2nccc([C@@H](O)CN3CCC(NCC(O)Cc4ccccc4)CC3)c2c1 (some centres not stated)
growth inhibition [1]: 6%
inhibition [2]: 5%
inhibition [3]: -3%
growth inhibition [4]: 98% (active)
outcome [5]: inactive
outcome [6]: inactive
outcome [7]: inactive
outcome [8]: inactive

Cc1ccc(OC2CCN(CCCCC3(C)C(=O)Nc4ccccc43)CC2)cc1 (configuration not stated)
growth inhibition [1]: 2%
inhibition [2]: 63% (active)
inhibition [3]: -3%
growth inhibition [4]: 100% (active)
outcome [5]: inactive
outcome [6]: inactive
outcome [7]: inactive
outcome [8]: inactive

O=C(C=Cc1ccc(Cl)c(Cl)c1)NCCCCCN1CCC(CCNC(=O)C(c2ccccc2)c2ccccc2)CC1
growth inhibition [1]: 43%
inhibition [2]: 61% (active)
inhibition [3]: 4%
growth inhibition [4]: 90% (active)
outcome [5]: inactive
outcome [6]: inactive
outcome [7]: inactive
outcome [8]: inactive

Fc1cccc(COc2ccc(-n3ccc4c(NCCCn5ccnc5)ncnc43)cc2Cl)n1
growth inhibition [1]: 29%
inhibition [2]: 14%
inhibition [3]: -2%
growth inhibition [4]: 87% (active)
outcome [5]: inactive
outcome [6]: inactive
outcome [7]: inactive
outcome [8]: inactive

O=C1CCCN1CCCNCc1cccc(-c2cccc(-c3nc4ccc(C(F)(F)F)cc4[nH]3)c2)c1
growth inhibition [1]: 90% (active)
inhibition [2]: 28%
inhibition [3]: -3%
growth inhibition [4]: 101% (active)
outcome [5]: inactive
outcome [6]: inactive
outcome [7]: inactive
outcome [8]: inactive

O=C1OC2(CCN(C(=O)c3ccc(-n4cnnn4)cc3)CC2)CN1Cc1ccc(Cl)c(Cl)c1
growth inhibition [1]: 70% (active)
inhibition [2]: 11%
inhibition [3]: -7%
growth inhibition [4]: 97% (active)
outcome [5]: inactive
outcome [6]: inactive
outcome [7]: inactive
outcome [8]: inactive

Cc1noc(C)c1-c1ccc(C(=C2CCCCCCC2)c2ccc(O)cc2)cc1
growth inhibition [1]: 48%
inhibition [2]: -6%
inhibition [3]: 1%
growth inhibition [4]: 83% (active)
outcome [5]: inactive
outcome [6]: inactive
outcome [7]: inactive
outcome [8]: inactive

CN1CCN(CCCN(Cc2ccc(-c3ccc(CNCc4ccc5c(c4)OCO5)cc3)cc2)C(=O)Nc2ccccc2)CC1
growth inhibition [1]: 77% (active)
inhibition [2]: 36%
inhibition [3]: -3%
growth inhibition [4]: 94% (active)
outcome [5]: inactive
outcome [6]: inactive
outcome [7]: inactive
outcome [8]: inactive

COc1ccc(CNC2CCN(C)CC2)cc1-c1ccc(S(=O)(=O)NCc2ccccc2)c(C)c1
growth inhibition [1]: 98% (active)
inhibition [2]: 81% (active)
inhibition [3]: 3%
growth inhibition [4]: 100% (active)
outcome [5]: inactive
outcome [6]: inactive
outcome [7]: inactive
outcome [8]: inactive

CCN(CC)CCCN(C(=O)c1cc2c(C)nn(-c3ccccc3)c2s1)c1nc(-c2ccc(OC)cc2)cs1
growth inhibition [1]: 32%
inhibition [2]: 12%
inhibition [3]: -7%
growth inhibition [4]: 89% (active)
outcome [5]: inactive
outcome [6]: inactive
outcome [7]: inactive
outcome [8]: inactive

O=C(Nc1ccc(Cn2ncc(N3CCNCC3)c(Cl)c2=O)cc1)Nc1ccc(-c2ccccc2)cc1
growth inhibition [1]: 33%
inhibition [2]: 29%
inhibition [3]: -1%
growth inhibition [4]: 98% (active)
outcome [5]: inactive
outcome [6]: inactive
outcome [7]: inactive
outcome [8]: inactive

COc1cccc(-c2cnc(N)c(-c3nc4ccc(F)cc4[nH]3)c2)c1
growth inhibition [1]: 43%
inhibition [2]: 47%
inhibition [3]: 5%
growth inhibition [4]: 97% (active)
outcome [5]: inactive
outcome [6]: inactive
outcome [7]: inactive
outcome [8]: inactive

CC(CO)(CO)NCc1cc2c3ccccc3c(CNC(C)(CO)CO)cc2c2ccccc12
growth inhibition [1]: 98% (active)
inhibition [2]: 40%
inhibition [3]: 3%
growth inhibition [4]: 96% (active)
outcome [5]: inactive
outcome [6]: inactive
outcome [7]: inactive
outcome [8]: inactive

O=C(Nc1cccc(-c2ccc(-c3nc4ccc(C(F)(F)F)cc4[nH]3)cc2)c1)Nc1ccc(Cl)c(Cl)c1
growth inhibition [1]: 51% (active)
inhibition [2]: 93% (active)
inhibition [3]: -2%
growth inhibition [4]: 100% (active)
outcome [5]: inactive
outcome [6]: inactive
outcome [7]: inactive
outcome [8]: inactive

O=C(Nc1ccc(Cl)cc1C(=O)Nc1ccncc1)c1ccc(Cl)cc1Cl
growth inhibition [1]: 75% (active)
inhibition [2]: 8%
inhibition [3]: -5%
growth inhibition [4]: 99% (active)
outcome [5]: inactive
outcome [6]: inactive
outcome [7]: inactive
outcome [8]: inactive

CCN(CC)CCCCNc1cc(-c2[nH]c(-c3c(Cl)cccc3Cl)nc2-c2ccc3cc(OC)ccc3c2)ccn1
growth inhibition [1]: 93% (active)
inhibition [2]: 23%
inhibition [3]: -5%
growth inhibition [4]: 95% (active)
outcome [5]: inactive
outcome [6]: inactive
outcome [7]: inactive
outcome [8]: inactive

CCn1c(SC)nnc1C1CCCN(CC(=O)Nc2nc3ccc(OC)cc3s2)C1 (configuration not stated)
growth inhibition [1]: 81% (active)
inhibition [2]: -3%
inhibition [3]: 0%
growth inhibition [4]: 97% (active)
outcome [5]: inactive
outcome [6]: inactive
outcome [7]: inactive
outcome [8]: inactive

CCN(CCCN1CCCCC1)c1cc(C)nc(Nc2ccc(F)c(C(F)(F)F)c2)n1
growth inhibition [1]: 93% (active)
inhibition [2]: 32%
inhibition [3]: 0%
growth inhibition [4]: 100% (active)
outcome [5]: inactive
outcome [6]: inactive
outcome [7]: inactive
outcome [8]: inactive

CN(C)CCCN1CCN(C(=O)c2cccc(-c3noc(C(F)(F)F)n3)c2)CC1
growth inhibition [1]: 60% (active)
inhibition [2]: -7%
inhibition [3]: -4%
growth inhibition [4]: 92% (active)
outcome [5]: inactive
outcome [6]: inactive
outcome [7]: inactive
outcome [8]: inactive

Cc1ccc(Cc2cnc(CN3CCCCC3)c(O)c2)cc1
growth inhibition [1]: 75% (active)
inhibition [2]: 4%
inhibition [3]: 1%
growth inhibition [4]: 93% (active)
outcome [5]: inactive
outcome [6]: inactive
outcome [7]: inactive
outcome [8]: inactive

COc1ccc(CN2C(=S)N(Cc3ccccc3)C(=O)C2CC(=O)Nc2ccccc2)cc1OC (configuration not stated)
growth inhibition [1]: 73% (active)
inhibition [2]: 6%
inhibition [3]: -2%
growth inhibition [4]: 96% (active)
outcome [5]: inactive
outcome [6]: inactive
outcome [7]: inactive
outcome [8]: inactive

O=C(NCCCNc1ccc2ccccc2n1)c1cc2c(Cl)cc(Cl)cc2[nH]1
growth inhibition [1]: 100% (active)
inhibition [2]: 40%
inhibition [3]: 4%
growth inhibition [4]: 100% (active)
outcome [5]: inactive
outcome [6]: inactive
outcome [7]: inactive
outcome [8]: inactive
